{
  "source": "PubChem BioAssay (Tox21)",
  "note": "Values joined by “and” are separate entries in the source; they are usually repeats but may differ in a detail not shown here. Identical values can stand only once. Records with an inconclusive call do not appear. Where a call stands in place of a potency, no number is given. Values without a mark were called inactive. Active and inactive are the calls of the source. Unless noted, calls follow the shape of the dose curve; as a rule, active = well fitted curve in the direction sought with a large enough effect in the repeat runs; inconclusive = weak or mixed curves; inactive = no such curve, though single readings can be large; an effect the other way counts as inactive or inconclusive.",
  "data": [
    {"biological_target": "Estrogen receptor (Homo sapiens) (UniProt P03372)", "sequence (P03372 whole entry, looked up)": "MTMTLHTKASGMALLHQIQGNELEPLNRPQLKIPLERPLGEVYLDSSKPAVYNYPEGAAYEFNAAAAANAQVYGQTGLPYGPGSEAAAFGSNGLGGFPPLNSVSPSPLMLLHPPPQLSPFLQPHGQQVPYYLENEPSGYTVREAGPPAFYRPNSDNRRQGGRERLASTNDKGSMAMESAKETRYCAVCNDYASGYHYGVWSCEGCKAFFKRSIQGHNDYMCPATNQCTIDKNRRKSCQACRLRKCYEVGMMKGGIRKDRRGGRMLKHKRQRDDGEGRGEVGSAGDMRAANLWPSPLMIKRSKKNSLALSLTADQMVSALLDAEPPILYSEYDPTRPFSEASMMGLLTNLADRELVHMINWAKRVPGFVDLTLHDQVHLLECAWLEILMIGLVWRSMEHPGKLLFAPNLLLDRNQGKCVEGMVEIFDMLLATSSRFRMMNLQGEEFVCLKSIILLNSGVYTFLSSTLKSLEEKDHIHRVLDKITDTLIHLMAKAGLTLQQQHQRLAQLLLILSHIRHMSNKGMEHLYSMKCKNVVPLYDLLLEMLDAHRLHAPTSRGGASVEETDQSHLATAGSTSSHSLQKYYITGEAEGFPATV", "experiment": "qHTS assay to identify small molecule antagonists of the estrogen receptor alpha (ER-alpha) signaling pathway using the BG1 cell line in the presence of 0.1 nM 17-beta-estradiol (AID 1259244); also: nearly all actives have a fitted effect of over 50% in size", "details": "VM7Luc4E2 (BG1) ERE-luciferase, antagonist mode, 0.1 nM E2, 22 h; series mostly up to 92.4 µM; activity change, negative = inhibition: at the top concentration", "how_it_was_run": "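Seeding of stripped-serum-adapted VM7Luc4E2 cells, 24 h attachment, compound transfer, then 0.1 nM final 17beta-estradiol; after 22 h incubation, ONE-Glo reagent and luminescence reading.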", "values": [
      {"smiles": "CCCN(CCC)N=O", "Potency": "inactive"},
      {"smiles": "CN(N=O)c1ccccc1", "Potency": "inactive"},
      {"smiles": "CC(C)OC(=O)Nc1cccc(Cl)c1", "Potency": "inactive"},
      {"smiles": "CCCCOC(=O)c1ccccc1C(=O)OCCCC", "Potency": "inactive"},
      {"smiles": "CCCCN(CCCC)SN(C)C(=O)Oc1cccc2c1OC(C)(C)C2", "Potency": "inactive"},
      {"smiles": "O=S(=O)(c1ccc(O)cc1)c1ccc(O)cc1", "Potency": "inactive"},
      {"smiles": "Cc1ccc([N+](=O)[O-])cc1C", "Potency": "inactive"},
      {"smiles": "C1CN2CCN1CC2", "Potency": "inactive"},
      {"smiles": "Nc1c(Cl)c(Cl)nc(C(=O)O)c1Cl", "Potency": "inactive"},
      {"smiles": "CC(=O)C=C(C)C", "Potency": "inactive"},
      {"smiles": "CN(C)CCO", "Potency": "inactive"},
      {"smiles": "CC1C=[C-]C=C1.[C-]#[O+].[C-]#[O+].[C-]#[O+].[Mn]", "Potency": "inactive"},
      {"smiles": "CCN(CC)c1ccccc1", "Potency": "inactive"},
      {"smiles": "CCC12COCN1COC2", "Potency": "inactive"},
      {"smiles": "CC(C)NC(=O)N1CC(=O)N(c2cc(Cl)cc(Cl)c2)C1=O", "Potency": "inactive"},
      {"smiles": "C1CC2OC2CC1C1CO1", "note": "(stereo not given)", "Potency": "inactive"},
      {"smiles": "CC(C#N)CCC#N", "note": "(stereo not given)", "Potency": "inactive"},
      {"smiles": "Nc1ccccc1C(=O)O", "Potency": "inactive"},
      {"smiles": "[O-][Cl+2]([O-])O", "Potency": "inactive"}
    ]},
    {"test_system": "not listed separately", "experiment": "qHTS assay to identify small molecule phospholipidosis (PLD) inducers (AID 1259344; active = well fitted curve in the direction sought with a large enough effect; an effect the other way counts as inactive or inconclusive)", "details": "HepG2 phospholipidosis, LipidTOX Red imaging, 24 h; series mostly up to 38.3 µM; PLD induction: at the top concentration", "how_it_was_run": "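After 4 h attachment on collagen I, HepG2 cells were dosed with compound alongside LipidTOX Red, kept 24 h at 37 C, fixed, and imaged for lamellar phospholipid pits.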", "units": {"PLD induction": "%"}, "values": [
      {"smiles": "CC(NC(C)(C)C)C(=O)c1cccc(Cl)c1", "note": "(stereo not given)", "PLD induction": 0.0173},
      {"smiles": "CN(C)CCO", "PLD induction": -0.435},
      {"smiles": "OC(O)C(Cl)(Cl)Cl", "PLD induction": -0.882},
      {"smiles": "Nc1ccccc1C(=O)O", "PLD induction": -0.573}
    ]},
    {"test_system": "not listed separately", "experiment": "qHTS assay to identify small molecule HDAC inhibitors (AID 1259364); also: potency is read from the fitted curve at half-maximal effect;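 also: wild-type HCT-116 cells with endogenous class I/II HDAC activity; nearly all actives have a fitted effect of over 45% in size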; as to activity change, negative = inhibition: top concentration of the series differs between compounds", "details": "HCT-116 HDAC-Glo I/II luminescence, 2 h; series mostly up to 92.4 µM; activity change, negative = inhibition: at the top concentration", "how_it_was_run": "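After a 2 hr compound incubation (37C, 5% CO2), HCT-116 cells seeded at 1,500/well the day before received HDAC-Glo reagent; signal read as luminescence after 30 min at room temperature.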", "values": [
      {"smiles": "c1ccc(OP(Oc2ccccc2)Oc2ccccc2)cc1", "Potency": "inactive"},
      {"smiles": "COC(=O)c1ccccc1N", "Potency": "inactive"},
      {"smiles": "CCOP(=S)(OCC)Oc1cnc2ccccc2n1", "Potency": "inactive"},
      {"smiles": "CCCN(CCC)N=O", "Potency": "inactive"},
      {"smiles": "CN(N=O)c1ccccc1", "Potency": "inactive"},
      {"smiles": "CC(C)OC(=O)Nc1cccc(Cl)c1", "Potency": "15.1 µM (active) and 13.7 µM (active)"},
      {"smiles": "CCCCOC(=O)c1ccccc1C(=O)OCCCC", "Potency": "inactive"},
      {"smiles": "CCCCN(CCCC)SN(C)C(=O)Oc1cccc2c1OC(C)(C)C2", "Potency": "inactive"},
      {"smiles": "CC(NC(C)(C)C)C(=O)c1cccc(Cl)c1", "note": "(stereo not given)", "Potency": "inactive"},
      {"smiles": "CC(C)(C)C(O)(CCc1ccc(Cl)cc1)Cn1cncn1", "note": "(stereo not given)", "Potency": "inactive"},
      {"smiles": "CC(C)C#N", "Potency": "inactive"},
      {"smiles": "Cc1cc(Cl)ccc1O", "Potency": "inactive"},
      {"smiles": "O=S(=O)(c1ccc(O)cc1)c1ccc(O)cc1", "Potency": "inactive"},
      {"smiles": "Cc1ccc([N+](=O)[O-])cc1C", "Potency": "inactive"},
      {"smiles": "C1CN2CCN1CC2", "Potency": "inactive"},
      {"smiles": "CC(C)(Cl)Cl", "Potency": "inactive"},
      {"smiles": "CC(C)(C)OOC(=O)c1ccccc1", "Potency": "inactive"},
      {"smiles": "CCc1cccc(C)c1N(C(=O)CCl)C(C)COC", "note": "(stereo not given)", "Potency": "inactive"},
      {"smiles": "c1ccc2c(c1)Oc1ccccc1O2", "Potency": "inactive"},
      {"smiles": "O=[N+]([O-])c1ccc(Oc2ccc(Cl)cc2Cl)cc1", "Potency": "inactive"},
      {"smiles": "CCC[N+](=O)[O-]", "Potency": "inactive"},
      {"smiles": "Nc1c(Cl)c(Cl)nc(C(=O)O)c1Cl", "Potency": "inactive"},
      {"smiles": "CC(=O)C=C(C)C", "Potency": "inactive"},
      {"smiles": "C#CC(C)(C)NC(=O)c1cc(Cl)cc(Cl)c1", "Potency": "inactive"},
      {"smiles": "CN(C)CCO", "Potency": "inactive"},
      {"smiles": "OC(O)C(Cl)(Cl)Cl", "Potency": "inactive"},
      {"smiles": "CC1C=[C-]C=C1.[C-]#[O+].[C-]#[O+].[C-]#[O+].[Mn]", "Potency": "inactive"},
      {"smiles": "CCN(CC)c1ccccc1", "Potency": "inactive"},
      {"smiles": "CCC(C)(CC)c1cc(NC(=O)c2c(OC)cccc2OC)on1", "Potency": "inactive"},
      {"smiles": "CCC12COCN1COC2", "Potency": "inactive"},
      {"smiles": "CC(C)NC(=O)N1CC(=O)N(c2cc(Cl)cc(Cl)c2)C1=O", "Potency": "inactive"},
      {"smiles": "C1CC2OC2CC1C1CO1", "note": "(stereo not given)", "Potency": "inactive"},
      {"smiles": "CC(C#N)CCC#N", "note": "(stereo not given)", "Potency": "inactive"},
      {"smiles": "Nc1ccccc1C(=O)O", "Potency": "inactive"},
      {"smiles": "CCOP(=S)(OCC)SCCSCC", "Potency": "inactive"},
      {"smiles": "[O-][Cl+2]([O-])O", "Potency": "inactive"},
      {"smiles": "Clc1cccc(Cl)c1Cl", "Potency": "inactive"}
    ]}
  ]
}
